Assay results reported in PubChem BioAssay (NCATS).
Inconclusive results are not listed. Unmarked numbers belong to inactive results. Calls come from the whole dose curve; as a rule, active = well fitted inhibition curve with a large enough effect; inconclusive = small, poorly fitted or top-dose-only effect; inactive = flat fitted curve, though single readings scatter.

Molecular target: Calcium and integrin-binding protein 1 (Homo sapiens) (UniProt Q99828)
Test: Primary qHTS for Identification of Calcium Integrin Binding Protein 1 (CIB1) Competitor (AID 1508620);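 note: GST tagged CIB1 binding a fluorescein labelled alphaIIb integrin peptide tracer; top concentration of the series differs between compounds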
Conditions: CIB1-GST / FITC-alphaIIb peptide fluorescence polarization; series mostly up to 114 µM; activity change, negative = inhibition: at the top concentration
In short: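 CIB1-GST (1 uM final) and compound incubated 15 min at room temperature before adding FITC-alphaIIb peptide tracer (100 nM final). Competition for binding read by fluorescence polarization (ex 480, em 540) after another 15 min at room temperature.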
% is set by controls: 0 for no effect and ±100 for the full control effect.

Sequence of Calcium and integrin-binding protein 1 (Homo sapiens) (Q99828 whole entry, looked up): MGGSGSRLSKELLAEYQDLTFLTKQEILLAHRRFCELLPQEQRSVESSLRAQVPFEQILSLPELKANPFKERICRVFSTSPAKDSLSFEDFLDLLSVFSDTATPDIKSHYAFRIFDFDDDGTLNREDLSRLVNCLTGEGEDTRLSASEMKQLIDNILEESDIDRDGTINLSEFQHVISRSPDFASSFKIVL

SMILES | activity change, negative = inhibition
Cc1ccc(S(=O)(=O)Nc2ccccc2C(=O)Nc2nc(-c3ccccc3)co2)cc1 | -3.9%
COc1cc(C(=O)Nc2nc(-c3ccccc3)cs2)ccc1NS(=O)(=O)c1ccc(C)cc1 | 7.78%
Cc1ccc(S(=O)(=O)Nc2cc(C(=O)Nc3nc(-c4ccccc4)cs3)ccn2)cc1 | 12.4%
Cc1ccc(S(=O)(=O)Nc2ccc(C(=O)Nc3nc(-c4ccc(Cl)cc4)cs3)cc2)cc1 | 2.21%
Cc1ccc(C(=O)[C@H]2CC[C@@H](C(=O)Nc3ccc(S(=O)(=O)Nc4nccs4)cc3)C2)cc1C | 3.63%
Cc1ccc(-c2cc(C(=O)NCc3ccccc3)c3ccccc3n2)cc1C | 9.16%
Cc1ccc(-c2cc(C(=O)Nc3ccc(-n4cncn4)cc3)c3ccccc3n2)cc1C | 8.2%
Cc1ccc(S(=O)(=O)Nc2cncc(C(=O)Nc3nc(-c4ccccc4)cs3)c2)cc1 | -5.88%
Cc1ccc(-c2cc(C(=O)Nc3ccc(S(N)(=O)=O)cc3)c3ccccc3n2)cc1C | 7.14%
O=C(Nc1nc(-c2ccccc2)cs1)c1ccccc1[N+](=O)[O-] | -2.82%
COc1cc(Cl)ccc1C(=O)Nc1nc(-c2ccccc2)cs1 | 2.21%
Cc1ccc(S(=O)(=O)Nc2ccc(F)cc2C(=O)Nc2nc(-c3ccccc3)cs2)cc1 | -13.6%
Cc1ccc(NS(=O)(=O)c2ccccc2C(=O)Nc2nc(-c3ccccc3)cs2)cc1 | 5.45%
Cc1ccc(S(=O)(=O)Nc2ccccc2C(=O)Nc2ccc(-c3ccccc3)nc2)cc1 | 7.4%
COc1ccc(Cl)cc1C(=O)Nc1nc(-c2ccccc2)cs1 | 3.52%
COc1c(NS(=O)(=O)c2ccc(C)cc2)cccc1C(=O)Nc1nc(-c2ccccc2)cs1 | 7.05%
Cc1ccc(-c2cc(C(=O)Nc3ccccc3C)c3ccccc3n2)cc1C | 14.5%
Cc1ccc(NS(=O)(=O)c2ccc(C(=O)Nc3nc(-c4ccccc4)cs3)cc2)cc1 | 4.84%
O=C(Nc1ccc(S(=O)(=O)Nc2nccs2)cc1)[C@@H]1CC[C@H](C(=O)c2ccccc2)C1 | -9.56%
Cc1ccc(C(=O)Nc2ccccc2C(=O)Nc2nc(-c3ccccc3)cs2)cc1 | 2.91%

SMILES | activity change, negative = inhibition
COc1ccc(NS(=O)(=O)c2ccc(C)cc2)cc1C(=O)Nc1nc(-c2ccccc2)cs1 | -1.9%
CC(C)Oc1ccccc1C(=O)Nc1nc(-c2ccccc2)cs1 | 0.95%
Cc1ccc(S(=O)(=O)Nc2cc(Cl)cc(C(=O)Nc3nc(-c4ccccc4)cs3)c2)cc1 | 5.46%
Cc1ccc(S(=O)(=O)N(C)c2ccccc2C(=O)Nc2nc(-c3ccccc3)cs2)cc1 | 8.33%
COc1ccccc1C(=O)Nc1nc(-c2ccccc2)cs1 | -2.81%
Cc1ccc(S(=O)(=O)Nc2ccc(C(=O)Nc3nc(-c4ccccc4)cs3)c(Cl)c2)cc1 | 6.92%
Cc1ccc(S(=O)(=O)Nc2ccccc2C(=O)Nc2nc(-c3ccccc3)c(C)s2)cc1 | -11.2%
CC(C)(C)C1CCC(C(=O)Nc2ccc(S(=O)(=O)Nc3nccs3)cc2)CC1 (stereo not given) | 1.54%
COc1cccc(NS(=O)(=O)c2ccc(C)cc2)c1C(=O)Nc1nc(-c2ccccc2)cs1 | 2.41%
Cc1ccc(-c2cc(C(=O)Nc3ccc(S(=O)(=O)Nc4ccc(C#N)cc4)cc3)c3ccccc3n2)cc1C | 9.25%
Cc1ccc(S(=O)(=O)Nc2cccc(C(=O)Nc3nc(-c4ccc(Cl)cc4)cs3)c2)cc1 | 3.99%
Cc1ccc(S(=O)(=O)Nc2ccccc2C(=O)Nc2ncc(-c3ccccc3)s2)cc1 | -14.7%
Cc1ccc(S(=O)(=O)Nc2ccccc2C(=O)Nc2ccc(-c3ccccc3)cc2)cc1 | 0.325%
COC(=O)c1ccccc1C(=O)Nc1nc(-c2ccccc2)cs1 | 1.13%
O=C(Nc1ccc(S(=O)(=O)Nc2nccs2)cc1)C1CCC2(CCC2)CC1 | 0.43%
Cc1ccc(NS(=O)(=O)c2cccc(C(=O)Nc3nc(-c4ccccc4)cs3)c2)cc1 | 1.23%
Cc1ccc(-c2cc(C(=O)Nc3ccc(S(=O)(=O)N(C)C)cc3)c3ccccc3n2)cc1C | 0.0386%
Cc1ccc(S(=O)(=O)n2cc(C(=O)Nc3nc(-c4ccccc4)cs3)c3ccccc32)cc1 | -3.6%
Cc1ccc(S(=O)(=O)Nc2cc(C(=O)Nc3nc(-c4ccccc4)cs3)ccc2Cl)cc1 | -3.2%
Cc1ccc(-c2cc(C(=O)Nc3ccn[nH]3)c3ccccc3n2)cc1C | 8.55%
